These results are taken from paper PMC13541613, “GHT-SELEX demonstrates unexpectedly high intrinsic sequence specificity and complex DNA binding of many human transcription factors”.

Common to all, as to assay: HT-SELEX; 20 mM HEPES pH 7, 140 mM KCl, 5 mM NaCl, 1 mM K2HPO4, 2 mM MgSO4, 100 uM EGTA, ZnSO4, 0.1% Tween20; room temperature, 1 h; high values mean tight binding
What all share (conditions): protein: ivt; tags: eGFP (N-terminal); dsDNA, one strand shown

For one experiment, the target named is ZNF721 full-length (Homo sapiens, UniProt Q8TF20-2 1-923). In a few lines: (§1)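 A tagged transcription factor, either full-length or its DNA-binding-domain fragment, was made in HEK293 lysate or cell-free extract, immobilised on beads and incubated with a randomized 40-base DNA library for 1 h at room temperature in HEPES/KCl low-stringency buffer containing Tween20. Washed beads were heat-eluted, and the bound DNA was PCR-amplified over successive cycles and Illumina-sequenced at ~3 million 60 bp reads per sample. The binding signal is the relative k-mer count in selected reads, where a higher value means tighter binding.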
Sequence of ZNF721 full-length (Q8TF20 other isoform, or with tags, fused parts or gaps): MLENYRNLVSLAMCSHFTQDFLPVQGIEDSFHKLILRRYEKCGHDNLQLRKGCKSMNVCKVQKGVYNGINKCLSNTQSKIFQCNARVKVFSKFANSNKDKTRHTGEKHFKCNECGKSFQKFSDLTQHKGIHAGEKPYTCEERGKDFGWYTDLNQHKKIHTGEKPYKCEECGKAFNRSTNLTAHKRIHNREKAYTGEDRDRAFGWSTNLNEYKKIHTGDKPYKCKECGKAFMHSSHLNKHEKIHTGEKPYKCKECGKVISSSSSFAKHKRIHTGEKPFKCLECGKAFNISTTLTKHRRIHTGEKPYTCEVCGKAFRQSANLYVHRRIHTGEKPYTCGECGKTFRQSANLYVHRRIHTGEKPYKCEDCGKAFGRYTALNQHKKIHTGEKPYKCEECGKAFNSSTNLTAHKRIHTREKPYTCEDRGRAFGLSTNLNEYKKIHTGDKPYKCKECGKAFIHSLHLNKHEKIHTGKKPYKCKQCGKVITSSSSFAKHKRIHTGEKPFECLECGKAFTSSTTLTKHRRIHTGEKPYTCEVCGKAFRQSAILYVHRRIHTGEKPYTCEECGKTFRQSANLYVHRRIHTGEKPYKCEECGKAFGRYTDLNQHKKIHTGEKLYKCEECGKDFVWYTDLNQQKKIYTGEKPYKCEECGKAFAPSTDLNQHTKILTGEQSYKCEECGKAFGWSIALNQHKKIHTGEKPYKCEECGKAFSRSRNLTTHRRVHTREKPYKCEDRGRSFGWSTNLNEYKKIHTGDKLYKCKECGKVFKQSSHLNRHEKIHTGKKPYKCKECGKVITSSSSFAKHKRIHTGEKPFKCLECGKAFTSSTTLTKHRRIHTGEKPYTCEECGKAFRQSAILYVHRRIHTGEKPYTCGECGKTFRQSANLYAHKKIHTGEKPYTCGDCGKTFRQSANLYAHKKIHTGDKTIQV

A further experiment has as its target ZNF721 DBD1 (Homo sapiens, UniProt Q8TF20-2 29-461). The method, boiled down: as §1
Another experiment addresses ZNF721 DBD2 (Homo sapiens, UniProt Q8TF20-2 395-923). The method, boiled down: as §1

Sequence of ZNF721 DBD2 (Q8TF20 383-911): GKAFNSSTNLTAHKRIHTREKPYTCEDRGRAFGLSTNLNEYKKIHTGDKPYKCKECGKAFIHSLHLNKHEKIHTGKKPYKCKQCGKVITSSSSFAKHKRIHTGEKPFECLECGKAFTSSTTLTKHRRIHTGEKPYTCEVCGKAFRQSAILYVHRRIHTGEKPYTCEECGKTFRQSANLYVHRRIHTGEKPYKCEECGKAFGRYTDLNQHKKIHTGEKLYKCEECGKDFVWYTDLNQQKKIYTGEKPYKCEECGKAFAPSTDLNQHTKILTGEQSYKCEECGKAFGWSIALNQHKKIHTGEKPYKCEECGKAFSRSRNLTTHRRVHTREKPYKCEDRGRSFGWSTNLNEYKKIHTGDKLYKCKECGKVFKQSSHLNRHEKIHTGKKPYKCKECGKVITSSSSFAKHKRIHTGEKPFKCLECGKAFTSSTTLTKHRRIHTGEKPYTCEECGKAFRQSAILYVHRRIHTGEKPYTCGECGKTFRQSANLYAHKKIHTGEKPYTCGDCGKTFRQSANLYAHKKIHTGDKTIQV
Sequence of ZNF721 DBD1 (Q8TF20 17-449): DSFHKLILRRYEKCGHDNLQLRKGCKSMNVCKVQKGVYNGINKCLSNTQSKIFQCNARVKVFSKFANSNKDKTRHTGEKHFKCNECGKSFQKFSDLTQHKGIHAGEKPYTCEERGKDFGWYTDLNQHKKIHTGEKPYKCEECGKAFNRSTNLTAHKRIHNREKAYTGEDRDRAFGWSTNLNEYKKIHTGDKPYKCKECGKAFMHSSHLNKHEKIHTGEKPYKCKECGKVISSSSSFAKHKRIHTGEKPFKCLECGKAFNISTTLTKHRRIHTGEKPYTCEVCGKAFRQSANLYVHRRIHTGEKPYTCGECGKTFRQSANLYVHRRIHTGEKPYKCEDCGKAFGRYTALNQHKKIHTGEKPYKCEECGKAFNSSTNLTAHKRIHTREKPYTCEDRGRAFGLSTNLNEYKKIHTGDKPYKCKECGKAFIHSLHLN

For CTCCCCACCC, the values for the binding signal with ZNF721 full-length, with ZNF721 DBD1 and with ZNF721 DBD2 were 0.198 relative 10-mer count, 0.00936 relative 10-mer count and 0.00395 relative 10-mer count, respectively.
For AAAGGCATAC, in that order: 0.129 relative 10-mer count, 0.00142 relative 10-mer count and 0.123 relative 10-mer count.
For CCCACCGACC, in that order: 0.127 relative 10-mer count, 0.00394 relative 10-mer count and 0.00455 relative 10-mer count.
For AGGGGGCGGG, in that order: 0.128 relative 10-mer count, 0.00463 relative 10-mer count and 0.0012 relative 10-mer count.
With ACCCCCGCCC, the values for the binding signal with ZNF721 full-length, in the experiment with ZNF721 DBD1 and with ZNF721 DBD2 were 0.173 relative 10-mer count, 0.00619 relative 10-mer count and 0.00348 relative 10-mer count, respectively.
For the sequence AAGGGGTGGG, the binding signal was determined as 0.102 relative 10-mer count with ZNF721 full-length, 0.00546 relative 10-mer count in the experiment with ZNF721 DBD1 and 0.00395 relative 10-mer count with ZNF721 DBD2.
For CACCCTCCAC, in that order: 0.106 relative 10-mer count, 0.0056 relative 10-mer count and 0.00587 relative 10-mer count.
For CCACCACCAC the same measures were 0.19 relative 10-mer count, 0.00688 relative 10-mer count and 0.00647 relative 10-mer count.
For CACCTCCCCC, in that order: 0.188 relative 10-mer count, 0.00798 relative 10-mer count and 0.00443 relative 10-mer count.
With CCCCACCCAC, the binding signal in the experiment with ZNF721 full-length came out at 0.337 relative 10-mer count; with ZNF721 DBD1, 0.0124 relative 10-mer count; with ZNF721 DBD2, 0.00587 relative 10-mer count.
For CACGCCACCC, in that order: 0.103 relative 10-mer count, 0.00344 relative 10-mer count and 0.00587 relative 10-mer count.
For AAAAAGCAGC, the values for the binding signal in the experiment with ZNF721 full-length, in the experiment with ZNF721 DBD1 and with ZNF721 DBD2 were 0.557 relative 10-mer count, 0.00835 relative 10-mer count and 0.477 relative 10-mer count, respectively.
Regarding CACAAAAAAA, the binding signal worked out at 0.181 relative 10-mer count with ZNF721 full-length, 0.0107 relative 10-mer count with ZNF721 DBD1 and 0.0847 relative 10-mer count with ZNF721 DBD2.
In the case of TCCCACCCCA, the figures for the binding signal with ZNF721 full-length, with ZNF721 DBD1 and with ZNF721 DBD2 were 0.147 relative 10-mer count, 0.00564 relative 10-mer count and 0.00372 relative 10-mer count, respectively.
For CCACCCACCC the same measures were 0.415 relative 10-mer count, 0.0173 relative 10-mer count and 0.00587 relative 10-mer count.
For CTCCCCGCCC the same measures were 0.131 relative 10-mer count, 0.00583 relative 10-mer count and 0.00372 relative 10-mer count.
For CCACCTCCCA the same measures were 0.127 relative 10-mer count, 0.0061 relative 10-mer count and 0.00384 relative 10-mer count.
For AGTGTATCCA, the binding signal in the experiment with ZNF721 full-length stood at 0.248 relative 10-mer count; in the experiment with ZNF721 DBD1 it was 0.11 relative 10-mer count; in the experiment with ZNF721 DBD2, 0.197 relative 10-mer count.
Take CCCACCCGCC: the binding signal in the experiment with ZNF721 full-length was 0.216 relative 10-mer count; in the experiment with ZNF721 DBD1, 0.00794 relative 10-mer count; in the experiment with ZNF721 DBD2 it was 0.00539 relative 10-mer count.
For CACAAAAAAG, in that order: 0.102 relative 10-mer count, 0.00853 relative 10-mer count and 0.0405 relative 10-mer count.
Regarding CCACCCCGCC, the figures for the binding signal with ZNF721 full-length, with ZNF721 DBD1 and with ZNF721 DBD2 were 0.263 relative 10-mer count, 0.00894 relative 10-mer count and 0.00503 relative 10-mer count, respectively.
For CCCCACACCC the same measures were 0.274 relative 10-mer count, 0.01 relative 10-mer count and 0.00443 relative 10-mer count.
As for CCTACCCACC, the binding signal with ZNF721 full-length was 0.124 relative 10-mer count; with ZNF721 DBD1, 0.00546 relative 10-mer count; with ZNF721 DBD2 it was 0.0101 relative 10-mer count.
For CGCCACCACC, in that order: 0.108 relative 10-mer count, 0.00468 relative 10-mer count and 0.00384 relative 10-mer count.
For AACAAGCAGC, in that order: 0.132 relative 10-mer count, 0.0039 relative 10-mer count and 0.0997 relative 10-mer count.
For AGGGTGGGGG the same measures were 0.202 relative 10-mer count, 0.0102 relative 10-mer count and 0.00563 relative 10-mer count.
For GCCCCACCCC, the binding signal came to 0.216 relative 10-mer count in the experiment with ZNF721 full-length, 0.00775 relative 10-mer count with ZNF721 DBD1 and 0.00599 relative 10-mer count with ZNF721 DBD2.
For ACCGCCACCC, in that order: 0.111 relative 10-mer count, 0.00335 relative 10-mer count and 0.00192 relative 10-mer count.
For CCCCACCCCG, in that order: 0.186 relative 10-mer count, 0.00784 relative 10-mer count and 0.00384 relative 10-mer count.
For CTCCCCCCCC the same measures were 0.158 relative 10-mer count, 0.00761 relative 10-mer count and 0.003 relative 10-mer count.
In the case of AAAGCAGCCC, the binding signal with ZNF721 full-length was 0.134 relative 10-mer count; with ZNF721 DBD1 it was 0.00225 relative 10-mer count; with ZNF721 DBD2, 0.133 relative 10-mer count.
With CCCACTCCCC, the binding signal in the experiment with ZNF721 full-length was determined as 0.155 relative 10-mer count; in the experiment with ZNF721 DBD1, 0.00656 relative 10-mer count; with ZNF721 DBD2, 0.00372 relative 10-mer count.
For CCCCAGCCCC, in that order: 0.202 relative 10-mer count, 0.0083 relative 10-mer count and 0.0018 relative 10-mer count.
On to CGTCCCACCC, for which the binding signal with ZNF721 full-length is 0.127 relative 10-mer count; in the experiment with ZNF721 DBD1, 0.00495 relative 10-mer count; in the experiment with ZNF721 DBD2, 0.00204 relative 10-mer count.
For GCTTTTTTCA the same measures were 0.21 relative 10-mer count, 0.076 relative 10-mer count and 0.0334 relative 10-mer count.
For CCACCGCCCA, in that order: 0.131 relative 10-mer count, 0.00477 relative 10-mer count and 0.00575 relative 10-mer count.
Take CATCCCCACC: the binding signal with ZNF721 full-length was found to be 0.126 relative 10-mer count; with ZNF721 DBD1, 0.0072 relative 10-mer count; in the experiment with ZNF721 DBD2, 0.0188 relative 10-mer count.
Turning to AGCGTCTCCT, the binding signal with ZNF721 full-length was 0.109 relative 10-mer count; with ZNF721 DBD1 it was 0.0353 relative 10-mer count; with ZNF721 DBD2, 0.194 relative 10-mer count.
For AGGGCGGGGG the same measures were 0.14 relative 10-mer count, 0.0056 relative 10-mer count and 0.00276 relative 10-mer count.
For CACCCCCACA, in that order: 0.116 relative 10-mer count, 0.00482 relative 10-mer count and 0.00779 relative 10-mer count.
For CCCCTCCCAC, in that order: 0.218 relative 10-mer count, 0.0104 relative 10-mer count and 0.00695 relative 10-mer count.
Turning to ACCCACCCGC, the binding signal with ZNF721 full-length is 0.102 relative 10-mer count; with ZNF721 DBD1, 0.00316 relative 10-mer count; with ZNF721 DBD2, 0.00276 relative 10-mer count.
For GCTTTTTTTA, in that order: 0.176 relative 10-mer count, 0.0317 relative 10-mer count and 0.0453 relative 10-mer count.
For CCCCACCACG the same measures were 0.11 relative 10-mer count, 0.0039 relative 10-mer count and 0.00623 relative 10-mer count.
For AAAGCAGCAC the same measures were 0.125 relative 10-mer count, 0.00583 relative 10-mer count and 0.126 relative 10-mer count.
Take CCGTCCCCCC: the binding signal with ZNF721 full-length amounted to 0.15 relative 10-mer count; in the experiment with ZNF721 DBD1, 0.00693 relative 10-mer count; with ZNF721 DBD2 it was 0.00192 relative 10-mer count.
For CCGCCTCCCC the same measures were 0.155 relative 10-mer count, 0.00798 relative 10-mer count and 0.00204 relative 10-mer count.
For ACAAAAAACA, in that order: 0.143 relative 10-mer count, 0.00197 relative 10-mer count and 0.172 relative 10-mer count.
Regarding CACCACCCAC, the binding signal is 0.206 relative 10-mer count in the experiment with ZNF721 full-length, 0.0105 relative 10-mer count with ZNF721 DBD1 and 0.0119 relative 10-mer count with ZNF721 DBD2.
For CCACCGACCC the same measures were 0.107 relative 10-mer count, 0.00482 relative 10-mer count and 0.0036 relative 10-mer count.
For CCCACCCCCC the same measures were 0.427 relative 10-mer count, 0.0183 relative 10-mer count and 0.00384 relative 10-mer count.
For AGAAAAAAGC, in that order: 0.36 relative 10-mer count, 0.107 relative 10-mer count and 0.0556 relative 10-mer count.
As for CCACCCCAGC, the binding signal was found to be 0.102 relative 10-mer count with ZNF721 full-length, 0.00372 relative 10-mer count with ZNF721 DBD1 and 0.00252 relative 10-mer count with ZNF721 DBD2.
For CAAAAAAGCA the same measures were 0.259 relative 10-mer count, 0.00725 relative 10-mer count and 0.17 relative 10-mer count.
For CATACCCAAA, in that order: 0.103 relative 10-mer count, 0.00583 relative 10-mer count and 0.0665 relative 10-mer count.
For CCCCACCCTC, in that order: 0.21 relative 10-mer count, 0.00986 relative 10-mer count and 0.00599 relative 10-mer count.
Regarding CACCACCCGC, the results for the binding signal with ZNF721 full-length, with ZNF721 DBD1 and in the experiment with ZNF721 DBD2 were 0.111 relative 10-mer count, 0.00454 relative 10-mer count and 0.00527 relative 10-mer count, respectively.
For CCACCTACCC the same measures were 0.112 relative 10-mer count, 0.00527 relative 10-mer count and 0.00455 relative 10-mer count.
For CAGGGGTGGG, in that order: 0.103 relative 10-mer count, 0.00482 relative 10-mer count and 0.00419 relative 10-mer count.
For CCGCCCGCCC, in that order: 0.136 relative 10-mer count, 0.00495 relative 10-mer count and 0.00192 relative 10-mer count.
For ATAAAAAAGC, the results for the binding signal in the experiment with ZNF721 full-length, in the experiment with ZNF721 DBD1 and with ZNF721 DBD2 were 0.12 relative 10-mer count, 0.0221 relative 10-mer count and 0.0443 relative 10-mer count, respectively.
For CAAAAAAAGC the same measures were 0.202 relative 10-mer count, 0.0258 relative 10-mer count and 0.0675 relative 10-mer count.
For CCCACACCAC the same measures were 0.137 relative 10-mer count, 0.00541 relative 10-mer count and 0.00503 relative 10-mer count.
For CCCCCCCACA, in that order: 0.124 relative 10-mer count, 0.00491 relative 10-mer count and 0.00743 relative 10-mer count.
Regarding CCGCGCCCCC, the binding signal in the experiment with ZNF721 full-length amounted to 0.115 relative 10-mer count; with ZNF721 DBD1, 0.00427 relative 10-mer count; in the experiment with ZNF721 DBD2, 0.0018 relative 10-mer count.
For CCCTACCACC, in that order: 0.104 relative 10-mer count, 0.00578 relative 10-mer count and 0.0144 relative 10-mer count.
